A short description of assay [1]: Cell Viability - H-4-II-E (AID 543).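 Further: cells exposed to compound for 40 hours; on the % scale 0 is the no-effect control and ±100 the full control effect; nearly all actives have a fitted effect of over 35% in size.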 The method, boiled down:
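Rat hepatoma H-4-II-E cells, 1500 per well, treated 40 h at 37 °C in complete medium. Cellular ATP read by CellTiter-Glo luminescence; AC50 from Hill fits of concentration-response.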

The nature of assay [2]: Cell Viability - SH-SY5Y (AID 544).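 Further: cells exposed to compound for 40 hours; nearly all actives have a fitted effect of over 55% in size.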 Conditions: SH-SY5Y neuroblastoma cell viability; viability change, negative = cytotoxic: at 92.2 µM (top of the series). The method, boiled down:
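SH-SY5Y human neuroblastoma cells (1500/well) incubated 5 h, then compound-treated 40 h at 37 °C in complete medium. Viability read as intracellular ATP by CellTiter-Glo luminescence after 20 min; AC50 from Hill-equation fits of qHTS concentration-response.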

The nature of assay [3]: Cellular Toxicity (caspase-3) Jurkat (AID 655).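 Further: cells exposed to compound for 16 h at 37 °C before reading.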 Conditions: Jurkat caspase-3 activation, luminescence; caspase-3 activation: at 92.2 µM (top of the series), DMSO = 0%, tamoxifen = 100%. The method, boiled down:
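Luminescent caspase-3/7 readout (aminoluciferin substrate cleavage) in human T-cell leukemia Jurkat cells after 16 hr compound exposure. Concentration-response normalized to DMSO and 100 uM tamoxifen; AC50 by standard Hill equation.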

Assay [4] can be described thus: Cell Viability - LYMP2-001 (AID 921).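 Further: 0% = DMSO only and full inhibition = tetraoctylammonium bromide control wells; nearly all actives have a fitted effect of over 70% in size.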 The method, boiled down: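 CellTiter-Glo luminescence (intracellular ATP) after 24 hr compound exposure at 37 C, 2500 lymphoblastoid cells/well in complete medium. AC50 fitted with standard Hill equation; tetraoctylammonium bromide positive control.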
The nature of assay [5]: MultiTox-Fluor Cytotoxicity Assay - LYMP1-003 - Live Cells (AID 962).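 Further: 0% = DMSO only and full loss = 92 µM tetraoctylammonium bromide; cytotoxic hits lower the live-cell protease signal.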 The gist of the method:
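LYMP1-003 lymphoblastoid cells, 2500/well in complete medium, treated 16 h at 37 C; live-cell protease cleavage of GF-AFC read by fluorescence (Ex/Em 405/510) after 60 min reagent; AC50 from Hill fits of concentration-response.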

Assay [6] can be described thus: Cell Viability - LYMP2-004 (AID 966).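 Further: plate controls were DMSO only for no effect and tetraoctylammonium bromide control for full effect; nearly all actives have a fitted effect of over 65% in size.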 The method, boiled down: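 Lymphoblastoid LYMP2-004 cells, 2500 per well, were preincubated for 5 hr and then treated with compound for 24 h at 37 C in complete medium. Viability was read as cellular ATP by CellTiter-Glo luminescence, and AC50 values were taken from Hill fits to concentration-response data.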
A short description of assay [7]: Cell Viability - LYMP2-015 (AID 971).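 Further: 0% = DMSO only and full effect = 92 µM tetraoctylammonium bromide; nearly all actives have a fitted effect of over 55% in size.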 The method, boiled down: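 LYMP2-015 human lymphoblastoid cells (2500/well) in complete medium, compound-treated 24 h at 37 C; viability read as cellular ATP by CellTiter-Glo luminescence after 30 min at room temperature. AC50 from Hill-equation fits of qHTS concentration-response data.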
Assay [8] can be described thus: Cell Viability - LYMP2-019 (AID 973).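 Further: 0% = DMSO alone and full effect = 92 µM tetraoctylammonium bromide; nearly all actives have a fitted effect of over 55% in size.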 The method, boiled down: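 Human lymphoblastoid LYMP2-019 cells (2500/well) preincubated 5 h at 37 C, then treated 24 h at 37 C in complete medium. Viability by CellTiter-Glo ATP luminescence after 30 min at room temperature; AC50 from Hill fits.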
The nature of assay [9]: Cell Viability - LYMP2-021 (AID 974).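 Further: compound exposure lasts 24 hours at 37 °C; on the % scale 0 is the no-effect control and ±100 the full control effect; nearly all actives have a fitted effect of over 55% in size.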 The gist of the method:
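Human lymphoblastoid LYMP2-021 cells, 2500/well in complete medium, treated 24 hours at 37 C. Intracellular ATP by CellTiter-Glo luminescence (30 min, RT); AC50 from Hill fits of concentration-response.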

The nature of assay [10]: Cell Viability - LYMP2-025 (AID 976).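 Further: plate controls were DMSO only for no effect and tetraoctylammonium bromide control for full effect.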 The gist of the method: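 Human lymphoblastoid LYMP2-025 cells, 2500/well, exposed 24 h at 37 C in complete medium in 1536-well qHTS. Viability as cellular ATP by CellTiter-Glo luminescence; AC50 from Hill fits of concentration-response data.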
Assay [11] in a line: Cell Viability - LYMP2-006 (AID 978). Further: on the % scale 0 is the no-effect control and ±100 the full control effect; nearly all actives have a fitted effect of over 60% in size. The method, boiled down: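 qHTS, 1536-well; 2500 cells/well, 5 hr 37 C; cpd 24 hr 37 C; CellTiter-Glo 30 min RT; luminescence. Tetraoctylammonium bromide pos. ctrl. AC50 via Hill eqn.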
The nature of assay [12]: Cell Viability - LYMP2-007 (AID 979).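 Further: cells exposed to compound for 24 h before reading; 0% = DMSO only and the negative end = 92 µM tetraoctylammonium bromide; nearly all actives have a fitted effect of over 60% in size.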 The method, boiled down:
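Human lymphoblastoid LYMP2-007 cells (2500/well) preincubated 5 h at 37 C, then treated 24 h at 37 C in complete medium. Viability by CellTiter-Glo ATP luminescence after 30 min at room temperature; AC50 from Hill fits.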

Assay [13] in a line: Cell Viability - LYMP2-014 (AID 983).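 Further: plate controls were DMSO only for no effect and 92 µM tetraoctylammonium bromide for full effect; nearly all actives have a fitted effect of over 50% in size.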 The method, boiled down: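 LYMP2-014 human lymphoblastoid cells, 2500/well, treated 24 h at 37 C in complete medium; viability by CellTiter-Glo ATP luminescence after 30 min at room temperature. AC50 from Hill fits of qHTS concentration-response; tetraoctylammonium bromide positive control.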
A short description of assay [14]: Cell Viability - LYMP2-018 (AID 985).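 Further: plate controls were DMSO only for no effect and tetraoctylammonium bromide at 92 µM for full effect; nearly all actives have a fitted effect of over 50% in size.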 The gist of the method:
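Human lymphoblastoid LYMP2-018 cells, 2500/well, settled 5 hr at 37 C then exposed to compound 24 hr at 37 C; intracellular ATP measured by CellTiter-Glo luminescence. AC50 from Hill-equation concentration-response fits.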

Assay [15] is described as follows: Cell Viability - LYMP2-020 (AID 986). The method, boiled down:
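Human lymphoblastoid LYMP2-020 cells (2500/well) preincubated 5 h at 37 C, then treated 24 h at 37 C. Viability measured as intracellular ATP by CellTiter-Glo luminescence after 30 min at room temperature; AC50 from Hill fits.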

Assay [16] can be described thus: Cell Viability - LYMP2-022 (AID 987). The gist of the method: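 LYMP2-022 lymphoblastoid cells (2500/well, complete medium) were treated with compounds for 24 hours at 37 C; intracellular ATP was then read by CellTiter-Glo luminescence after 30 min at room temperature. AC50 values were derived from Hill-equation fits.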
Assay [17] in a line: Cell Viability - LYMP2-026 (AID 989). Further: on the % scale 0 is the no-effect control and ±100 the full control effect; nearly all actives have a fitted effect of over 50% in size. The gist of the method:
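Human lymphoblastoid LYMP2-026 cells, 2500/well, exposed to compound 24 h at 37 C in complete medium. Viability as intracellular ATP by CellTiter-Glo luminescence; AC50 from Hill fits of qHTS concentration-response.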

Assay [18] in a line: Cell Viability - LYMP1-002 - Assay at 40 hr (AID 994).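 Further: 0% = DMSO only and full inhibition = 92 µM tetraoctylammonium bromide; nearly all actives have a fitted effect of over 60% in size.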 The method, boiled down: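 LYMP1-002 human lymphoblastoid cells (2500/well, complete medium) were treated with compounds for 40 hr at 37 C. Intracellular ATP was measured by CellTiter-Glo luminescence, and AC50 values came from Hill-equation fits of concentration-response data; tetraoctylammonium bromide was the positive control.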

Assay [19] can be described thus: qHTS assay for small molecule agonists of retinoid X receptor alpha signaling (AID 588544). As to conditions: HEK293T RXRa-UAS-bla, beta-lactamase reporter, 18 h; 530 nm emission. (qHTS replaces the single test concentration by a dilution series.)
A short description of assay [20]: qHTS assay for small molecule antagonists of the retinoid-related orphan receptor gamma (ROR-gamma) signaling pathway - cell viability counter screen (AID 720652; active means well fitted curve in the direction sought with a large enough effect in the repeat runs; an effect the other way counts as inactive or inconclusive;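 further: CHO reporter cells with doxycycline-induced ROR-gamma expression; compound exposure lasted 16 hr before ATP read; on the % scale 0 is the no-effect control and ±100 the full control effect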). The method, boiled down:
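CHO cells carrying TET-inducible ROR and RORE-luciferase reporter, plated 5 hr, then dosed with compound plus doxycycline. After 16 hr at 37 C, viability read as intracellular ATP by CellTiter-Glo luminescence.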

Inconclusive results are not listed. The source made the active and inactive calls. Unless noted, the call rests on the fitted dose curve; in most records, active means well fitted curve in the direction sought with a large enough effect; inconclusive means small, poorly fitted or top-dose-only effect, or another doubt; inactive means no such curve, though single readings can be large; an effect the other way counts as inactive or inconclusive.

On to `BrCCc1ccccc1`, for which the Potency entry in assay [1], in [2], in assay [4], in [6], in [7] and in assay [8] was “inactive” in each case. The Potency entry in assay [9], in assay [10], in [11], in assay [12], in assay [13] and in assay [14] was “inactive” throughout. Moreover, the Potency entry in assay [15], in assay [16], in assay [17], in [18] and in assay [20] was “inactive” in each case. Besides, the caspase-3 activation in assay [3] was 1.89% (inactive). For the same compound, in assay [5], the compound was called inactive. Besides, the max response in assay [19] is 1.56%.

Take `ClCC(Br)CBr` (centres undefined): the Potency entry in assay [1], in assay [2], in assay [4], in assay [6], in [7] and in assay [8] was “inactive” in each case. Also, the Potency entry in assay [9], in assay [10], in [11], in assay [12], in assay [13] and in assay [14] was “inactive” each time. For the same compound, the Potency result in [15], in [16], in assay [17], in [18] and in [20] was “inactive” in each case. In assay [3], the caspase-3 activation is 0.662% (inactive). Moreover, the outcome in assay [5] was inactive. The max response in assay [19] was -9.36%.

In the case of `Cc1ccc(N)c(C)c1`, the Potency entry in assay [1], in [2], in assay [4], in assay [6], in [7] and in [8] was “inactive” throughout. Besides, the Potency result in assay [9], in assay [10], in assay [11], in assay [12], in assay [13] and in assay [14] was “inactive” each time. The Potency entry in [15], in assay [16], in [17], in assay [18] and in [20] was “inactive” throughout. In assay [3], the caspase-3 activation was 1.21% (inactive). Besides, the call in assay [5] was inactive. For the same compound, the max response in [19] was -7.75%.

On to `[O-][Cl+2]([O-])O`, for which the Potency result in assay [1], in [2], in assay [4], in assay [6], in assay [7] and in assay [8] was “inactive” in each case. Moreover, the Potency result in [9], in assay [10], in assay [11], in [12], in assay [13] and in assay [14] was “inactive” in each case. Besides, the Potency result in [15], in [16], in assay [17], in assay [18] and in [20] was “inactive” throughout. Further, the caspase-3 activation in [3] is -0.446% (inactive). For the same compound, in [5], the call was inactive. Moreover, the max response in [19] turned out to be 6.62%.

As to `Clc1ccc(C(Cl)(Cl)Cl)c(Cl)c1`, the Potency entry in assay [1], in assay [2], in [4], in assay [6], in assay [7] and in assay [8] was “inactive” in each case. In addition, the Potency entry in [9], in [10], in assay [11], in [12], in [13] and in assay [14] was “inactive” throughout. For the same compound, the Potency result in assay [15], in assay [16], in [17], in assay [18] and in assay [20] was “inactive” in each case. In addition, the caspase-3 activation in assay [3] is -1.19% (inactive). For the same compound, the outcome in [5] was inactive. In addition, the max response in assay [19] was -5.84%.

With `CC(Cl)CCl` (centres undefined), the Potency result in assay [1], in assay [2], in [4], in assay [6], in assay [7] and in assay [8] was “inactive” throughout. The Potency result in assay [9], in assay [10], in [11], in assay [12], in [13] and in [14] was “inactive” each time. Further, the Potency result in assay [15], in [16], in assay [17], in assay [18] and in [20] was “inactive” in each case. In addition, the caspase-3 activation in [3] was 0.191% (inactive). Moreover, the call in assay [5] was inactive. Moreover, in [19], the max response was -14.1%.

On to `Clc1ccc(C(Cl)(Cl)Cl)cc1Cl`, for which the Potency entry in assay [1], in [2], in assay [4], in assay [6], in assay [7] and in [8] was “inactive” each time. Further, the Potency result in assay [9], in assay [11], in assay [12], in assay [13], in [14] and in assay [15] was “inactive” throughout. Also, the Potency result in [16], in assay [17], in assay [18] and in assay [20] was “inactive” each time. Moreover, the caspase-3 activation in assay [3] is 0.663% (inactive). Further, the call in assay [5] was inactive. The max response in [19] is -3.09%.

The record behind these values is PubChem BioAssay (NCATS).
